This note sets out measurements from PubChem BioAssay AID651774 (Broad Institute, 2012).

Entries with a potency or affinity are not part of this list. Calls of active or inactive are those of the source. How the calls were made is not given here.

The experiment is described as follows: cytotoxicity in HeLa cells, dose response, cytotoxicity control, cell-based, 24 h, dry powder (AID 651774). Particulars: HeLa viability, CellTiter-Glo ATP luminescence; series mostly up to 35 µM.
For `Cn1nnc(NCc2ccccc2)n1`, the call was inactive.
As to `Cn1nnnc1NCc1ccccc1`, the result was inactive.
On to `O=C(Cc1cccc(F)c1)NC1CCCC1`, for which the molecule was called inactive.
On to `O=C(Cc1ccccc1C(F)(F)F)NC1CCCC1`, for which the call was inactive.
As to `O=C(Cc1ccc(-c2ccccn2)cc1)NC1CCCC1`, the molecule was called inactive.
`CC(C)n1nnc(NCc2ccc(N3CCCC3)cc2)n1`: the result was inactive.
With `CC(C)n1nnnc1NCc1ccc(N2CCCC2)cc1`, the molecule was classed as inactive.
Consider `O=C(Cc1ccc(-c2ccccc2)cc1)N1CCOCC1`, for which the result was inactive.
As to `O=C(Cc1ccc(-c2ccccc2)cc1)N1CCCC1`, the outcome was inactive.
With `O=C(Cc1cccc(Cl)c1)NC1CCCC1`, the molecule was classed as inactive.
Turning to `O=C(Cc1ccncc1)NC1CCCC1`, the call was inactive.
`O=C(Cc1ccccc1F)NC1CCCC1`: the molecule was called inactive.
As to `CC(C)(C)OC(=O)N1CCC(NC(=O)Cc2ccc(-c3ccccc3)cc2)CC1`, the call was inactive.
As for `O=C(Cc1ccc(OC(F)(F)F)cc1)NC1CCCC1`, the call was inactive.
To `CC(C)NC(=O)Cc1ccc(-c2ccccc2)cc1` belongs “inactive”.
In the case of `COc1ccc(CC(=O)NC2CCCC2)cc1`, the outcome was inactive.
`CCn1nnnc1NCc1ccccc1`: the result was inactive.
The result for `O=C(Cc1ccccc1)NC1CCCC1` reads “inactive”; that for `CCN(Cc1ccc(N2CCCC2)cc1)c1nnnn1CC`, “inactive”; that for `CCn1nnnc1NCc1ccc(C(F)(F)F)cc1`, “inactive”.
In the case of `O=C(Cc1ccccn1)NC1CCCC1`, the outcome was inactive.
Consider `Cc1ccc2cc3c(NC(=O)c4ccco4)nn(C)c3nc2c1`, for which the molecule was classed as inactive.
To `Cn1nnc(NCc2ccc(C(F)(F)F)cc2)n1` belongs “inactive”; to `CC(C)c1ccc(CNc2nn[nH]n2)cc1`, “inactive”; to `O=C(Cc1ccc(-c2ccccc2)cc1)NCc1ccccc1`, “inactive”.
Consider `O=C(Cc1ccc(C(F)(F)F)cc1)NC1CCCC1`, for which the molecule was called inactive.
For the molecule `O=C(Cc1cccc(C(F)(F)F)c1)NC1CCCC1`, the outcome was inactive.
With `CCn1nnc(NCc2ccccc2)n1`, the call was inactive.
For the molecule `O=C(Cc1ccc2ccccc2c1)NC1CCCC1`, the result was inactive.
